In PubChem BioAssay (NCI) one finds growth data, which are given here for eight compounds.

Common to all, as to assay: NCI-60 one-dose screen, 48 h (100 = growth as untreated, 0 = no growth, -100 = all killed)
What all share (conditions): 10 µM unless noted

The subject of test [1] is SR leukemia.
The test system of test [2] is RPMI-8226 leukemia.
The subject of test [3] is OVCAR-8 ovarian.
Test [4] has as its system OVCAR-5 ovarian.
Test [5] concerns OVCAR-4 ovarian.
Test [6] deals with SK-OV-3 ovarian.
The subject of test [7] is IGROV1 ovarian.
Test [8] relates to OVCAR-3 ovarian.
Test [9] relates to HS 578T breast.
For test [10], the system named is NCI/ADR-RES ovarian.
Test [11] concerns T-47D breast.
The test system of test [12] is BT-549 breast.
The test system of test [13] is MDA-MB-435 melanoma.
For test [14], the system named is SW-620 colon.
The test system of test [15] is MCF7 breast.
The subject of test [16] is HCT-116 colon.
In test [17] the test system is HCC-2998 colon.
Test [18] has as its system KM12 colon.

Compounds without any hit were thinned out: in the full panel of roughly 83,000, 20% have a hit.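 Cells were grown in 96-well plates and exposed to the test compound at a single concentration for 48 hours; results are reported as percent growth, with values below 10 considered active.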 Unmarked numbers belong to inactive results. Calls of active or inactive are those of the source.

In the case of `O=C1SCN(Cc2ccccc2)CN1Cc1ccccc1`, the growth in test [1] was 8.82% (active); in test [2], 43.7%; in test [3], 90.7%; in test [4], 105%; in [5], 109%; in test [6], 107%. For the same compound, the growth in [7] was 97.2%; in [8], 105%; in test [9], 95.5%; in test [10] it was 100%; in test [11], 52.2%; in test [12], 131%. Moreover, the growth in [13] is 73.3%; in test [14], 34.3%; in test [15] it was 22.1%; in test [16], 70.5%; in test [17], 115%; in test [18] it was 32.4%.

Consider `C[Si](C)(C)C(c1ccccc1)c1ccccc1`, for which the growth was 86.8% in [1]; 91.6% in [2]; 102% in test [3]; 110% in test [4]; 109% in test [5]; 98.4% in [6]. In addition, the growth in [7] is 97.1%; in test [8], 113%; in [9], 98.9%; in [10] it was 98.9%; in [11] it was 91.4%; in [12], 108%. The growth was 92.1% in [13]; 101% in test [14]; 106% in test [15]; 97.7% in test [16]; 97.2% in test [17]; 107% in test [18].

Regarding `CCCCCCCCCCCCCCCCCC1=NCCN1CCO`, the growth in test [1] is 7.41% (active); in test [2], 78.9%; in test [3], 70.5%; in test [4] it was 82.7%; in test [5] it was 115%; in [6], 97.9%. In addition, the growth is 25.7% in test [7]; 77% in test [8]; 85.8% in test [9]; 84.5% in test [10]; 95% in [11]; 91.5% in [12]. Besides, the growth is 101% in [13]; 65.2% in [14]; 74.3% in test [15]; 65.1% in [16]; 61.3% in test [17].

Turning to `CN(C)c1ccc(C2(Cl)c3ccccc3N(C)c3ccccc32)cc1`, the growth was 25.4% in test [1]; 21.1% in test [2]; 7.94% (active) in test [3]; 91.7% in test [4]; 59.5% in test [5]; 77.6% in [6]. For the same compound, the growth in test [7] was 46.5%; in [8] it was 35.8%; in test [9], 71.7%; in [10] it was 94.6%; in test [11], 33.5%; in [12], 71.9%. The growth was 46.7% in test [13]; 21.6% in test [14]; 50.4% in test [15]; 5.46% (active) in [16]; 77.4% in [17]; 36.7% in test [18].

Consider `O=C1OC(/C=C/c2ccccc2)=NC/1=C/c1ccccc1[N+](=O)[O-]`, for which the growth is 90.8% in test [1]; 91.9% in test [2]; 96.8% in test [3]; 99.1% in test [4]; 94.2% in test [5]; 101% in [6]. In addition, the growth in test [7] was 79.6%; in test [8] it was 98.4%; in [9] it was 107%; in test [10], 96.4%; in [11], 90.5%; in test [12], 89.8%. Besides, the growth in test [13] is 108%; in [14] it was 103%; in test [15] it was 90.7%; in [16] it was 104%; in test [17] it was 104%; in [18], 102%.

For the compound `C#C[C@]1(O)CC[C@H]2[C@@H]3CC=C4c5sc(-c6cccc(Br)c6)nc5CC[C@]4(C)[C@H]3CC[C@@]21C`, the growth in test [1] is 45.6%; in test [2] it was 2.09% (active); in test [3], 98.7%; in [4], 75.5%; in test [5], 100%; in [6], 95.9%. Further, the growth is 102% in test [7]; 101% in [8]; 69.5% in [9]; 91.1% in test [10]; 80.6% in test [11]; 87.3% in test [12]. The growth in test [13] was 91.7%; in test [14] it was 87.9%; in test [15], 55.3%; in [16], 83.6%; in test [17] it was 85.1%; in test [18], 63.8%.

In the case of `C#CCO[C@H]1CC[C@H](OCC#C)[C@@H]2[C@H]1[C@H]1C[C@@H]3[C@@]4(C)CCC[C@@](C)(C(=O)OC)[C@@H]4CC[C@@]23C=C1C(C)C`, the growth in test [1] is 20.5%; in test [2] it was 11.7%; in test [3] it was 82%; in test [4], 92.1%; in test [5] it was 99.3%; in [6], 88.6%. Moreover, the growth in test [7] is 0.137% (active); in [8] it was 75.4%; in test [9], 114%; in [10], 71.4%; in test [11] it was 94.6%; in test [12] it was 106%. The growth in test [13] is 106%; in test [14], 103%; in test [15], 90.5%; in [16], 70.4%; in test [17], 94.6%; in [18], 78%.

`CCCC(CCC)(C(N)=O)C(=O)O`: the growth was 111% in test [1]; 112% in test [2]; 102% in test [3]; 99.6% in [4]; 101% in test [5]; 105% in test [6]. Moreover, the growth was 119% in test [7]; 110% in test [8]; 106% in test [9]; 107% in test [10]; 111% in test [11]; 98.7% in [12]. In addition, the growth was 102% in test [13]; 103% in test [14]; 109% in [15]; 102% in test [16]; 100% in test [17].
